40 compounds from PubChem BioAssay can be followed below.

A word on the inhibition: it is how much of the control response was suppressed.

Active and inactive are the calls of the source. How the calls were made is not given here.

In this experiment the target is Pantothenate synthetase (Mycobacterium tuberculosis (strain ATCC 25618 / H37Rv)) (UniProt P9WIL5). Kind of experiment: Coupled enzyme confirmation of inhibitors against recombinant Mtb PanC (AID 375).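 Further: 0% = full reaction with vehicle and 100% = no enzyme background.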 To be noted: coupled enzyme assay; at 10 µM, hits give high values.
Chain of Pantothenate synthetase (Mycobacterium tuberculosis (strain ATCC 25618 / H37Rv)) (P9WIL5 whole entry, looked up): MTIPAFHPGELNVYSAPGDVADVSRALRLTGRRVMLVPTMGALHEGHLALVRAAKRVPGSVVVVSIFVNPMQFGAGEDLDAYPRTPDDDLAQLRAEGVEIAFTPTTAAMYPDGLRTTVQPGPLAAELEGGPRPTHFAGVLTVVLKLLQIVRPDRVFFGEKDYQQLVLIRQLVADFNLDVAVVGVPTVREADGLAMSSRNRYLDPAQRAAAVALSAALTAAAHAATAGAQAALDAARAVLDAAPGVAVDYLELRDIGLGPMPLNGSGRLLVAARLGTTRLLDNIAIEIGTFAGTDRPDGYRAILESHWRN
For the compound `Cc1cc(C)n(CC(=O)O)n1`, the inhibition is 0% (inactive).

On to `O=C(c1ccco1)N1CCN(c2cccc(Cl)c2)CC1`, for which the inhibition is 0% (inactive).

As for `CC(C)C(NC(=O)c1ccccc1NC(=O)c1ccco1)C(=O)O` (stereo not given), the inhibition was 4% (inactive).

For the compound `COc1cccc(NC(=O)N2CCCC2C(=O)NC(C)C)c1` (stereo not given), the inhibition is 0% (inactive).

With `O=C(NCc1ccco1)c1cc2sccc2n1Cc1ccccc1`, the inhibition was 0% (inactive).

Consider `CCN(CC)CCNC(=O)c1ccc(N2CCCCC2)c(NS(=O)(=O)c2ccc(C)cc2)c1`, for which the inhibition was 12% (inactive).

Take `CCCn1c(SCC(=O)NC(=O)NCc2ccco2)n[nH]c1=O`: the inhibition is 0% (inactive).

As to `O=C(NCC(c1cccnc1)N1CCN(c2ccc(F)cc2)CC1)OCc1ccccc1` (stereo not given), the inhibition was 0% (inactive).

Regarding `CCOc1ccc2[nH]cc(C(=O)N3CCN(CC)CC3)c(=O)c2c1`, the inhibition is 0% (inactive).

For the compound `COc1ccccc1NC(=O)CSC1CC(=O)N(c2ccc3c(c2)OCO3)C1=O` (stereo not given), the inhibition was 0% (inactive).

`CC(=O)c1n[nH]nc1NC(=O)c1ccccc1`: the inhibition was 0% (inactive).

Consider `O=C(NC1CCCC1)c1c[nH]c2ccc(F)cc2c1=O`, for which the inhibition is 0% (inactive).

Take `CCc1ccc(C2CC(c3ccccc3)n3ncnc3N2)cc1` (stereo not given): the inhibition was 0% (inactive).

Regarding `Cc1ccc(-n2c(Cn3cnc4ccccc43)nnc2SCC(=O)O)cc1`, the inhibition is 0% (inactive).

For the compound `CC1(C)Cc2cccc(OCC(=O)O)c2O1`, the inhibition was 5% (inactive).

For the compound `O=C(C1CCN(S(=O)(=O)c2cnc[nH]2)CC1)N1CCN(c2ncccn2)CC1`, the inhibition is 0% (inactive).

On to `Cc1cc(C)nc(NC(=O)c2c(-c3c(Cl)cccc3Cl)noc2C)n1`, for which the inhibition is 2% (inactive).

Consider `CCNc1oc(COc2cccc(C)c2)nc1C#N`, for which the inhibition was 5% (inactive).

Turning to `O=C(O)COc1ccc2occ(C(=O)c3ccccc3)c2c1`, the inhibition is 0% (inactive).

`CCCCNC(=O)NS(=O)(=O)c1ccc(C)cc1`: the inhibition was 0% (inactive).

`CCOC(=O)C1=C(C)Nc2nnnn2C1c1ccc(OC)c(Br)c1` (stereo not given): the inhibition is 1% (inactive).

On to `Cn1c(C(=O)NCCC2=CCCCC2)cc2c(=O)n3ccccc3nc21`, for which the inhibition was 0% (inactive).

Take `CCN(C(=O)c1cc(Cl)ccc1OC)c1ccccc1`: the inhibition is 0% (inactive).

Regarding `Cc1cn2c(-c3ccncc3)nnc2s1`, the inhibition is 0% (inactive).

Consider `O=C(Nc1ccc(F)cc1)NC1CCN(Cc2nnnn2Cc2ccco2)CC1`, for which the inhibition was 0% (inactive).

For `O=C(Nc1ccccc1C(=O)NCCCn1ccnc1)c1ccccc1`, the inhibition was 3% (inactive).

As for `COC(=O)CSc1nnc(-c2ccc(OC)cc2OC)o1`, the inhibition is 0% (inactive).

Turning to `O=c1/c(=C/c2ccco2)sc2nc(-c3ccccc3Br)nn12`, the inhibition is 0% (inactive).

Turning to `COc1ccc(-c2nc(CS(=O)CC(=O)NCc3ccccn3)c(C)o2)cc1` (stereo not given), the inhibition was 0% (inactive).

Regarding `Cc1ccc(OCC(O)Cn2c(NCCc3ccccc3)nc3c2c(=O)[nH]c(=O)n3C)cc1` (stereo not given), the inhibition was 0% (inactive).

`CCOC(=O)Cc1nn2c(=O)cc(C)nc2s1`: the inhibition is 0% (inactive).

For `COc1ccc(CCN2C(=O)CC(N3CCN(S(=O)(=O)c4ccccc4)CC3)C2=O)cc1` (stereo not given), the inhibition is 0% (inactive).

With `O=C1CCc2cc(S(=O)(=O)N3CCC(C(=O)Nc4nccs4)CC3)ccc2N1`, the inhibition was 4% (inactive).

Turning to `O=C(NCCCn1ccnc1)c1cnn2c1NC(c1ccccc1)CC2C(F)(F)F` (stereo not given), the inhibition is 2% (inactive).

Regarding `CCOC(=O)N1CCC(NC(=O)c2ccc3c(c2)sc2nc(-c4cccc(OC)c4)cn23)CC1`, the inhibition was 0% (inactive).

On to `COc1ccc(OC)c(-c2cc(C(=O)NCc3cccs3)no2)c1`, for which the inhibition was 0% (inactive).

On to `COCCOC(=O)C1=C(C)Nc2ncnn2C1c1ccc(F)cc1` (stereo not given), for which the inhibition was 0% (inactive).

With `O=C(c1cccs1)c1cn(CC(=O)N2CCc3ccccc3C2)c2ccccc12`, the inhibition was 2% (inactive).

On to `CN(C)c1ccc(NC(=O)c2ccncc2)c2ccccc12`, for which the inhibition was 6% (inactive).

For the compound `Cc1ccc2c(Cl)cc(Cl)c(OCc3c(C)noc3C)c2n1`, the inhibition is 0% (inactive).
